Peg3 promoter – Peg3 promoter activity inhibition. HeLa PEG-Prom luciferase reporter, luminescence, overnight. inhibition, % at 20 µM. 1.7% of 360,000 active;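 active = inhibition of at least 50% at 20 µM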
CF NFkB inh – inhibitors of cystic fibrosis induced NF-kB; 0.86% of 360,000 active; KKLEB NF-kB-GFP reporter, PAF-induced, GFP fluorescence overnight; AID 588850; inhibition, % at 5 µM;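 active = at least 50% inhibition at 5 µM, scaled per plate between neutral and stimulator controls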;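 note: PAF is a Pseudomonas aeruginosa culture filtrate used as stimulus; plate controls were PAF-stimulated DMSO wells for no effect and unstimulated DMSO wells for full effect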
KKLEB tox – CF airway cell cytotoxicity counter-screen | activity change (cytotoxicity), % at 5 µM | KKLEB CF airway cells viability, ATPlite luminescence, overnight; hits give low values; cells stimulated with P. aeruginosa culture filtrate | 0.36% of 360,000 active;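 active = corrected activity change at or below -50% at 5 µM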
ABHD5-PLIN5 inh – blocks binding of human ABHD5 to perilipin-5. Q00G26+Q8WTS1. Split G. princeps luciferase complementation, luminescence, 4 h. inhibition, % at 4 µM. 0.78% of 360,000 active. AID 602281;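 active = inhibition above the mean inhibition across every tested compound plus 3 SD, cut at about 22% in these data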;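 note: 0% = DMSO only wells and the 100% control is not disclosed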
TRPM1 prom inh – inhibitors of MITF-driven TRPM1 promoter in melanoma cells; SK-MEL-5 TRPM1 promoter luciferase, 24 h; AID 488899; 0.83% of 330,000 active; inhibition, % at 12.5 µM;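 active = mean inhibition across replicates of 60% or more, whatever share of single replicates reaches that level; inconclusive = some that reach 60%, reason not given; inactive = mean inhibition across replicates below 60%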
HIF-2a block – inhibitors of HIF-2a; 786-0 RCC cells HIF-2a reporter, luciferase luminescence, overnight; inhibition, % at 18.8 µM; 0.72% of 360,000 active;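 active = inhibition of the luminescence signal of 40% or more relative to plate controls, in a single-dose primary screen at 18.75 µM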
* = called active by the depositor; ? = inconclusive; nt = not tested or not shown. This is a sample that favours compounds with a hit; in the whole collection about 3% have one here.

SMILES	Peg3 promoter	CF NFkB inh	KKLEB tox	ABHD5-PLIN5 inh	TRPM1 prom inh	HIF-2a block
Cc1ccc(S(=O)(=O)N2CCN(c3ccc([N+](=O)[O-])c(NCCN4CCOCC4)c3)CC2)cc1	21	-1	8	11	13	16
Cc1cc(NC(=O)C2CCCCC2)nc2c1c(=O)oc1ccccc12	51*	-38	5	-2	9	-12
CCOC(=O)c1c(CSc2nc(C)cc(C)c2C#N)n(C)c2cc(Br)c(OC(C)=O)cc12	28	40	-55*	0	40	13
Cc1ccc(-c2csc(/C(C#N)=C/Nc3ccc4c(c3)OCCO4)n2)cc1	31	68*	-66*	-4	8	-5
O=C(COc1ccccc1[N+](=O)[O-])NCCCN1CCCC1=O	8	3	-11	5	4	15
C[C@@H]1CN([C@H](C)CO)C(=O)c2c(c3ccccc3n2C)-c2ccccc2CO[C@H]1CN(C)C(=O)c1cc(Cl)cc(Cl)c1	4	-9	-1	0	nt	-5
CCN(CC(=O)NCc1ccc(F)cc1)C(=O)/C=C/c1cc(OC)ccc1OC	7	-2	6	2	3	14
CCOC(=O)c1c(-c2ccccc2)csc1NC(=O)c1ccc(N2C(=O)CCC2=O)cc1	12	69*	-57*	4	-1	15
COc1ccccc1-n1c(SCC(=O)NCc2ccc3c(c2)OCO3)nc2cc([N+](=O)[O-])ccc21	26	3	-4	23*	4	26
COc1ccc(-c2cc3ccccc3n2CC(O)CN2CCCCC2)cc1 (stereo unspecified)	3	5	7	11	-13	1
Cc1cccc(CSc2nc(N)c(C#N)c(-c3cccs3)c2C#N)c1	63*	19	-20	-6	8	25
O=C(Nc1nc2cc3c(cc2s1)OCCO3)c1ccc([N+](=O)[O-])o1	49	83*	-44	1	35	-197
Nc1c(C(=O)Nc2ccc(S(=O)(=O)N3CCCC3)cc2)sc2nc3ccc(OC(F)(F)F)cc3cc12	-36	35	-37	-4	83*	-129
Cc1cc(C)c(NC(=O)c2cccc(NC(=O)c3ccco3)c2)c(C)c1	73*	-17	19	-16	-7	18
Cc1ccc(S(=O)(=O)N2CCN(C(=O)Cn3c(=O)oc4ccccc43)CC2)c(C)c1	-1	20	-3	4	-5	11
Cc1cc(C(=O)COc2cccnc2[N+](=O)[O-])c(C)n1Cc1ccco1	-53	4	6	4	-10	13
CC(=O)Nc1ccc(Nc2nc(Cl)nc(Nc3ccc(NC(C)=O)cc3)n2)cc1	7	3	-33	12	4	13
N/C(Cc1ccccc1)=N\OC(=O)c1cccc2ccccc12	78*	1	-1	-7	8	-42
COc1ccc(CCNC(=O)CN(Cc2ccc(Cl)cc2)S(C)(=O)=O)cc1	25	-10	-2	-4	5	9
O=C1C=CC(=O)C(CNc2ccc(C(=O)OCc3ccccc3)cc2)=C1	72*	68*	-20	2	66*	24
Oc1ccc(C[C@H]2CNC(=S)N2CC2CCCN2C[C@H](Cc2ccccc2)N2C[C@H](Cc3ccc(O)cc3)N(CCc3ccccc3)C2=S)cc1 (stereo partly specified)	68*	41	-2	13	24	-47
COc1ccc(C(NC(=O)c2cc(OC)ccc2OC)c2ccccc2)cc1 (stereo unspecified)	33	3	-19	13	5	14
CC1CCc2onc(C(=O)O)c2C1 (stereo unspecified)	9	-11	9	2	3	2
CN(CC(=O)Nc1ccccc1Cl)C(=O)c1cccc(S(=O)(=O)N2CCN(Cc3ccccc3)CC2)c1	-18	1	-3	10	9	9
COc1ccc(-c2cc3nc(-c4ccccc4)cc(N4CCC(O)CC4)n3n2)cc1	46	9	-21	13	7	-2
SMILES	Peg3 promoter	CF NFkB inh	KKLEB tox	ABHD5-PLIN5 inh	TRPM1 prom inh	HIF-2a block
CN(C)CCCN(C(=O)c1ccc(S(=O)(=O)N2CCCCCC2)cc1)c1nc2cc3c(cc2s1)OCO3	-10	9	-7	9	nt	-11
O=C(NN=Cc1c(O)ccc2ccccc12)c1ccncc1	45	-11	4	4	75*	-4
COC(=O)c1c(C)[nH]c(C(=O)OCc2csc(CC(=O)Nc3ccccc3C)n2)c1C	-20	-26	15	-14	-6	-12
Cc1cccc(NC(=O)c2ncn3c2C(=O)N(C)CC3)c1	0	-42	16	-12	nt	-23
CC(CCc1ccccc1)NC(=O)COC(=O)c1cc(NS(=O)(=O)c2ccc(Cl)c([N+](=O)[O-])c2)ccc1O (stereo unspecified)	57*	2	3	-1	3	55*
CCOc1ccc(-n2c(SCC(=O)Nc3ccc(Br)cc3)nc3n[nH]c(C)c3c2=N)cc1	33	17	-32	0	58	11
O=C1OC(CN(Cc2ccccc2)Cc2ccccc2)CN1N=Cc1ccc([N+](=O)[O-])o1 (stereo unspecified)	14	-1	6	3	82*	-16
CCCn1nc([N+](=O)[O-])c(C(C#N)c2nc3ccccc3o2)c(Cl)c1=O (stereo unspecified)	19	13	6	7	6	-6
O=C(Nc1nccs1)c1cc(-c2ccncc2)nc2ccccc12	7	-17	6	2	25	18
CC1=C(C(=O)OCc2ccc3c(c2)OCO3)C(c2ccccc2OCc2ccccc2)NC(=O)N1 (stereo unspecified)	15	26	-3	2	10	29
Cc1ccc2nc(SCC(=O)O)nc(C)c2c1	7	-6	-5	22*	12	-3
COc1ccccc1C(=O)NCCC(=O)N1CC=C(c2ccccc2)CC1	5	0	2	24*	-10	14
CCN(CC)c1ccc2cc(NC(=O)CCC(=O)O)c(=O)oc2c1	44	-10	-5	-4	92*	84*
CCCN(C(=O)c1ccc(OCC(C)C)cc1)c1c(N)n(Cc2ccccc2)c(=O)[nH]c1=O	12	24	-8	4	8	6
O=C(N/N=C/c1cc(Br)ccc1O)c1ccncc1	31	21	-10	-3	76*	-1
COc1ccc(C(=O)C=Cc2ccc3c(c2)OCO3)cc1OC	-101	41	-15	1	nt	-53
COCC(C)n1c(C)cc(C(=O)COC(=O)c2cnc(Cl)c(Cl)c2)c1C (stereo unspecified)	16	-10	4	7	7	8
Cc1ccccc1NC(=O)COc1coc(CN2CCN(c3ccccc3)CC2)cc1=O	11	6	-5	3	11	-10
O=C(O)CSc1c(Cl)c(=O)oc2ccc(Cl)cc12	24	10	-6	17	nt	9
CC1(c2ccccc2)CC(C)(C)N2C(=O)/C(=C3\SC(=S)NC3=O)c3cccc1c32 (stereo unspecified)	37	61*	-25	4	12	9
